An excerpt weighted towards active compounds, which were near 19% of everything screened.
Gal4-VP16 FLuc – Gal4-VP16 reporter inhibition counter-screen; Drosophila S2 Gal4-VP16 UAS-luciferase, luminescence, 20 h; Potency, µM (doses to about 53.6 µM), actives largely listed as inhibitors; 310,000 tested, 3.5% active;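 further: Gal4-VP16 expression switched on by copper sulfate through the metallothionein promoter; nearly all actives have a fitted effect of over 50% in size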
DT40 TDP1 CPT – growth inhibition of DT40 Tdp1-/-;hTDP1 cells with camptothecin (screen for TDP1 inhibitors); chicken DT40 Tdp1-/-;hTDP1 cells + 20 nM CPT, ATP luminescence, 48 h; Potency, µM (titrated, usually from 46.2 µM), actives largely listed as inhibitors; 420,000 tested, 12% active; further: nearly all actives have a fitted effect of over 55% in size
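Cell growth measured by CellTiter-Glo luminescence after a minimum 48 h, 37 C compound exposure with 20 nM CPT in Tdp1-knockout DT40 cells stably expressing hTDP1, seeded 400/well; qHTS titration format.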
RORgamma inh – blocks mouse ROR gamma transcriptional activity; Drosophila S2 Gal4-RORgamma UAS-luciferase reporter, 20 h; Potency, µM (titrated, usually from 53.6 µM), usual class: inhibitors; 310,000 tested, 5.4% active; further: nearly all actives have a fitted effect of over 60% in size
Target sequence (P51450 whole entry, looked up, the tested form may be a part): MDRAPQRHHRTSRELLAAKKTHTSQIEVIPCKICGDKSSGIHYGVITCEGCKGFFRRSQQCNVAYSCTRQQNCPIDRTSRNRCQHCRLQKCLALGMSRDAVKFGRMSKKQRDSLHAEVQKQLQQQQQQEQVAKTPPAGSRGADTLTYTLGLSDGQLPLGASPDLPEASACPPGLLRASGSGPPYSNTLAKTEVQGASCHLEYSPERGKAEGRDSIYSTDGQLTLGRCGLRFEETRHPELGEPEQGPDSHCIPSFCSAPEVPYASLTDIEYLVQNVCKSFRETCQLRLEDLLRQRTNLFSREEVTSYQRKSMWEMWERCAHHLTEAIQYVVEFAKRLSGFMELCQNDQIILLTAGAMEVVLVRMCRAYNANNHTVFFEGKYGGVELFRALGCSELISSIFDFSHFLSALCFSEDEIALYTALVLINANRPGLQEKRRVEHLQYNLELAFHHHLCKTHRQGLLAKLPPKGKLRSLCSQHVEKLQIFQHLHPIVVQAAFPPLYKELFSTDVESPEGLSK
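Stable Schneider cell line, Gal4 DNA-binding domain fused to ROR gamma, UAS-luciferase. Cmpd 1 hr RT → CuSO4 700 uM final → 20 hr RT → luciferase reagent 10 min → luminescence.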
TDP1 block – TDP1 (human) enzyme inhibition. Q9NUW8. recombinant TDP1, AlphaScreen DNA substrate cleavage. Potency, µM (top dose mostly 130 µM), hits mostly inhibitors. 350,000 tested, 0.28% active. AID 485290; further: nearly all actives have a fitted effect of over 40% in size
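Tdp1 1 nM final; 15 min RT w/ cpd; substrate 15 nM, 5 min; beads 10 ug/ml, 10 min; AlphaScreen read. Neg ctrl: no enzyme.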
TDP1 cell noCPT – qHTS for Inhibitors of human tyrosyl-DNA phosphodiesterase 1 (TDP1): qHTS in cells in absence of CPT. DT40 Tdp1-/- hTDP1 cells, no CPT, ATP luminescence, 48 h. Potency, µM (series often up to 46.2 µM), usual class: inhibitors. 420,000 tested, 15% active; further: nearly all actives have a fitted effect of over 55% in size
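Luminescent ATP content (CellTiter-Glo) served as the growth readout. Knockout chicken DT40 cells expressing human TDP1 were exposed to compounds without camptothecin for a minimum 48 hr at 37 °C.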
Each line names hits and unclear results; the compound was inactive in the other large screens. The call rests on the fitted dose curve; in most records, active means well fitted curve in the direction sought with a large enough effect; inconclusive means small, poorly fitted or top-dose-only effect, or another doubt; inactive means no such curve, though single readings can be large; an effect the other way counts as inactive or inconclusive.

O=C(COC(=O)C12CC3CC(CC(O)(C3)C1)C2)Nc1ccc(Br)cc1F	none (no result: Gal4-VP16 FLuc, RORgamma inh)
CCc1nnc(NC(=O)CCC(=O)N2CCN(Cc3ccc(C)cc3C)CC2)s1	DT40 TDP1 CPT inconclusive, TDP1 cell noCPT 18.4µM
CCOC(=O)C1CCN(C(=O)CCc2nnc3ccc(NCc4ccco4)nn23)CC1	DT40 TDP1 CPT inconclusive (no result: TDP1 block)
Cn1c(SCC(=O)NC(=O)NCc2ccco2)nnc1-c1ccccc1	TDP1 block 40µM
CC(C)(C)OC(=O)N[C@@H](C(=O)OC(C)(C)C)c1ccc2ccccc2c1	DT40 TDP1 CPT inconclusive, TDP1 cell noCPT 23µM (no result: Gal4-VP16 FLuc, RORgamma inh)
COc1ccccc1Cc1c(-c2ccco2)nc2c3ccccc3ccn12	DT40 TDP1 CPT 23µM, TDP1 cell noCPT 16µM (no result: Gal4-VP16 FLuc, RORgamma inh, TDP1 block)
CCc1cccc2c1NC(=O)C21N2CCCC2C(C(=O)c2ccc3ccccc3c2)C12C(=O)Nc1ccccc12 (stereo not given)	Gal4-VP16 FLuc inconclusive, DT40 TDP1 CPT 18µM, TDP1 cell noCPT 13µM
COCCNC(=S)NCc1cccs1	none
COc1ccc(-c2nnn(CC(=O)N(CC(=O)NC3CCCC3)c3ccccc3)n2)cc1OC	DT40 TDP1 CPT inconclusive, TDP1 cell noCPT 15µM
O=C(NCCc1ccc(O)cc1)c1ccc(Cl)cc1	Gal4-VP16 FLuc inconclusive, RORgamma inh 1.6µM
COc1cccc(NC(=S)/C(=C(\[O-])c2ccc(C)c([N+](=O)[O-])c2)[n+]2ccccc2)c1	Gal4-VP16 FLuc inconclusive
CCOC(=O)c1ccc(N2CN(CCc3ccccc3)CNC2=S)cc1	Gal4-VP16 FLuc inconclusive, DT40 TDP1 CPT 16µM, RORgamma inh inconclusive, TDP1 cell noCPT inconclusive
COc1cccc(NC(=O)Nc2ccc(CC(=O)O)cc2)c1	Gal4-VP16 FLuc 20µM, RORgamma inh inconclusive
Cc1onc(-c2c(F)cccc2Cl)c1C(=O)NCCO	none
Cc1cc(NC(=O)/C=C/c2cccc(Cl)c2)n(-c2nc3ccccc3[nH]2)n1	Gal4-VP16 FLuc inconclusive, RORgamma inh inconclusive, TDP1 cell noCPT 12µM
CCCCOc1ccc(CNC(=O)c2ccc(NC(=O)N3CCSc4ncccc43)cc2)cc1	DT40 TDP1 CPT inconclusive, TDP1 cell noCPT inconclusive (no result: Gal4-VP16 FLuc, RORgamma inh)
CC(CNC(=O)Cn1c(-c2cccs2)cc2ccccc21)c1ccccc1 (stereo not given)	DT40 TDP1 CPT 21µM, TDP1 cell noCPT inconclusive (no result: Gal4-VP16 FLuc, RORgamma inh)
CC1(C(=O)NS(=O)(=O)c2cccc(Cl)c2)CCN1C(=O)CC1CCCCC1 (stereo not given)	none (no result: Gal4-VP16 FLuc, RORgamma inh, TDP1 block)
CCc1c(C)nc2ncnn2c1N1CCCC(C(=O)NCc2ccc3c(c2)OCO3)C1 (stereo not given)	Gal4-VP16 FLuc inconclusive, DT40 TDP1 CPT inconclusive, RORgamma inh inconclusive, TDP1 cell noCPT 21µM
Clc1ccccc1-c1nccc(NCCN2CCOCC2)n1	none (no result: TDP1 block)
O=C(c1ccccc1F)N1CCN(Cc2cccc(Cl)c2)CC1	DT40 TDP1 CPT inconclusive (no result: TDP1 block)
COc1ccccc1NC(=S)NC(=O)CC(C)C	Gal4-VP16 FLuc 13µM, DT40 TDP1 CPT inconclusive, RORgamma inh 2.2µM, TDP1 cell noCPT inconclusive
Cc1ccc(C(C(=O)NC2CCCCC2)N(Cc2ccco2)C(=O)Cn2cnc3ccccc32)cc1 (stereo not given)	DT40 TDP1 CPT 18µM, TDP1 cell noCPT inconclusive
O=C(c1ccc(CS(=O)c2ccccc2Cl)o1)N1CCN(c2ccccc2F)CC1 (stereo not given)	DT40 TDP1 CPT 1.3µM, TDP1 cell noCPT 1.3µM (no result: Gal4-VP16 FLuc, RORgamma inh)
COc1ccc(/C=C(/NC(=O)c2cccc([N+](=O)[O-])c2)C(=O)O)cc1OC	none
CC(C)(C)Cc1c(-c2ccco2)nc2ccc(Cl)cn12	DT40 TDP1 CPT 26µM (no result: Gal4-VP16 FLuc, RORgamma inh, TDP1 block)
Cc1ccccc1N=C1NC(=O)/C(=C/c2cccn2C)S1	DT40 TDP1 CPT 16µM, TDP1 cell noCPT 23µM
COc1ccc(CCC(=O)NNC(=O)c2ccc(F)cc2)cc1	none
CC(C)(C)C(=O)c1cn(CC(=O)NCc2ccc3c(c2)OCO3)c2ccccc12	Gal4-VP16 FLuc inconclusive, DT40 TDP1 CPT inconclusive, TDP1 cell noCPT 23µM
CCC(=O)C1=C(O)C(c2cccc(Oc3ccccc3)c2)CCC1=O (stereo not given)	DT40 TDP1 CPT 21µM, RORgamma inh inconclusive, TDP1 cell noCPT 9.2µM
O=C(c1ccc2c(=O)n(Cc3ccco3)c(=S)[nH]c2c1)N1CCN(Cc2ccc3c(c2)OCO3)CC1	DT40 TDP1 CPT 14µM, TDP1 cell noCPT 11µM (no result: Gal4-VP16 FLuc, RORgamma inh, TDP1 block)
Cc1ccc(S(=O)(=O)/N=C(/Nc2ccc([N+](=O)[O-])cc2)c2ccccc2)cc1	TDP1 cell noCPT inconclusive
O=C(/C=C/c1ccc(Cl)c([N+](=O)[O-])c1)Nc1cccc(NC(=O)c2ccco2)c1	Gal4-VP16 FLuc inconclusive, DT40 TDP1 CPT inconclusive, RORgamma inh inconclusive, TDP1 cell noCPT inconclusive
CC(C)(C)OC(=O)C[C@H]1C/C=C\C[C@H](CC(=O)NCCO)C(=O)NC[C@@H](c2ccccc2)OC1=O	none (no result: Gal4-VP16 FLuc, RORgamma inh)
O=C(C[C@H]1C/C=C\C[C@@H](Cc2ccc(F)cc2)C(=O)O[C@H](c2ccccc2)CNC1=O)NCCO	DT40 TDP1 CPT inconclusive, TDP1 cell noCPT inconclusive (no result: Gal4-VP16 FLuc, RORgamma inh)
CCN(CC(=O)Nc1cc(S(=O)(=O)N2CCOCC2)ccc1C)Cc1ccccc1	DT40 TDP1 CPT 16µM, TDP1 cell noCPT 13µM (no result: Gal4-VP16 FLuc, RORgamma inh)
Cc1ccc(C)c(NC(=O)CSc2nnc(C)n3c2cc2occc23)c1	TDP1 cell noCPT inconclusive (no result: Gal4-VP16 FLuc, RORgamma inh)
CNC(=O)CC(=O)Nc1ccccc1C(=O)O	none
O=C(c1ccc(OC2CCN(C/C=C/c3ccccc3)CC2)cc1)N1CCCCC1	DT40 TDP1 CPT inconclusive, TDP1 cell noCPT inconclusive
CCOC(=O)/C=c1\s/c(=C\c2ccc3c(c2)OCCO3)c(=O)n1CC(=O)NCC1CCCO1 (stereo not given)	none
COc1ccc(NC(=O)c2cc(S(=O)(=O)N3CCOCC3)ccc2N2CCOCC2)cc1	none
COc1ccc(NC(=O)Cn2c3ncccc3c(=O)n2-c2ccc(C)c(C)c2)c(OC)c1	none (no result: Gal4-VP16 FLuc, RORgamma inh)
COc1cc2c(cc1O)C(Cc1ccc(O)cc1)[N+](C)(C)CC2 (stereo not given)	none
Cc1ccc(NC(=O)Cn2cnc3c(oc4ccccc43)c2=O)cc1Cl	none (no result: Gal4-VP16 FLuc, RORgamma inh)
O=C(CCN1CCN(Cc2ccccc2)CC1)Nc1ccc(OCc2ccccc2)cc1	Gal4-VP16 FLuc inconclusive, DT40 TDP1 CPT inconclusive, TDP1 cell noCPT 15µM
O=c1[nH]n(-c2ccccc2Cl)c(=O)c2ccccc12	none (no result: TDP1 block)
Cc1ccc(S(=O)(=O)N2c3ccccc3OCC2c2ccccc2)cc1 (stereo not given)	Gal4-VP16 FLuc inconclusive, DT40 TDP1 CPT 29.1µM, TDP1 cell noCPT 16.4µM
CCOC(=O)C1CCCN(C(=O)c2cc3ccc(OC)cc3[nH]2)C1 (stereo not given)	TDP1 cell noCPT inconclusive (no result: TDP1 block)
O=C(NCCS(=O)(=O)N1CCN(c2cccc(Cl)c2)CC1)c1cc(=O)c2ccccc2o1	DT40 TDP1 CPT inconclusive, TDP1 cell noCPT 2.06µM
CN1OC(CC(=O)O)N(c2ccc(Cl)cc2)C1=O (stereo not given)	none
CCCCCNC(=O)C(C1CC1)n1c(=O)c(-c2ccco2)nc2ccccc21 (stereo not given)	DT40 TDP1 CPT 15µM, TDP1 cell noCPT 13µM (no result: Gal4-VP16 FLuc, RORgamma inh, TDP1 block)
